TDP1 cell noCPT – qHTS for Inhibitors of human tyrosyl-DNA phosphodiesterase 1 (TDP1): qHTS in cells in absence of CPT; DT40 Tdp1-/- hTDP1 cells, no CPT, ATP luminescence, 48 h; Potency, µM (highest dose often 46.2 µM), for the others: top-dose activity change, negative = growth inhibition, hits mostly inhibitors; 15% of 420,000 active; note: potency is the fitted concentration of half-maximal effect; nearly all actives have a fitted effect of over 55% in size
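Chicken DT40 Tdp1-/- cells stably complemented with human TDP1 were seeded at 400 cells/well with DMSO in place of 20 nM camptothecin. After compound pinning, cells grew at least 48 hr at 37 °C; viability read by CellTiter-Glo luminescence.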
HT1080 IDH1KD tx – toxicity to HT-1080 IDH1 knockdown cells (counter line) | HT-1080 IDH1 knockdown viability, ATP luminescence, 48 h | Potency, µM (series often up to 46.1 µM), without a hit: at the highest dose activity, negative = toxicity, most hits filed as cytotoxic | 2% of 360,000 active;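 note: potency is the fitted concentration of half-maximal effect; 0% = DMSO wells and -100% = cell-free medium wells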
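% activity derives from luminescence (CellTiter-Glo), normalised to DMSO and no-cell wells. HT-1080-IDH1KD cells, 750/well, had 48 h compound exposure at 37 °C.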
DT40 TDP1 CPT – DT40-hTDP1 cell growth loss with CPT. chicken DT40 Tdp1-/-;hTDP1 cells + 20 nM CPT, ATP luminescence, 48 h. Potency, µM (top dose mostly 46.2 µM), inactives show at the top dose activity change, negative = growth inhibition, most hits filed as inhibitors. 12% of 420,000 active; note: potency is the fitted concentration of half-maximal effect; nearly all actives have a fitted effect of over 55% in size
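Cell growth measured by CellTiter-Glo luminescence after a minimum 48 h, 37 C compound exposure with 20 nM CPT in Tdp1-knockout DT40 cells stably expressing hTDP1, seeded 400/well; qHTS titration format.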
ALOX12 inh – blocks human arachidonate 12S-lipoxygenase; P18054; purified 12hLO, xylenol orange hydroperoxide absorbance; Potency, µM (doses to about 108 µM), without a hit: at the highest dose activity change, negative = inhibition, hits mostly inhibitors; 1.1% of 580,000 active; AID 1671190; note: potency is the fitted concentration of half-maximal effect
Target sequence (P18054 whole entry, looked up): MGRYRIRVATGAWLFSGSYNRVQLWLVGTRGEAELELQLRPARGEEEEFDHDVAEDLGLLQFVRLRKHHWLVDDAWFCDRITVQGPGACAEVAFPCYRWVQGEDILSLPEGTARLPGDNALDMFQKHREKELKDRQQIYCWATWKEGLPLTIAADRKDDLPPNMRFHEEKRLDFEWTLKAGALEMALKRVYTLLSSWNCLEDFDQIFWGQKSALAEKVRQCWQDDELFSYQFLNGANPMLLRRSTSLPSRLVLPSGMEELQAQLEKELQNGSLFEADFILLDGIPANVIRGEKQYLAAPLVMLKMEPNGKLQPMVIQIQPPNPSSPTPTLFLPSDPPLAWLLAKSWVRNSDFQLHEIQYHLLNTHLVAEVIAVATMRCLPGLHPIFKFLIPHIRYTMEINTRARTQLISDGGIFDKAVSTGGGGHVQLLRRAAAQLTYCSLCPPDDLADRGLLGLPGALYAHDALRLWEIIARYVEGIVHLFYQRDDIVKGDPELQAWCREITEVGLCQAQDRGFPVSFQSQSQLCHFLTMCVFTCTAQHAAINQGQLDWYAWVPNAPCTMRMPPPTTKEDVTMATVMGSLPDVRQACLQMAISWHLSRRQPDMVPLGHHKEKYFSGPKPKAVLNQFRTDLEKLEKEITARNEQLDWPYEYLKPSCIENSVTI
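Purified human 12hLO (150 nM final) in 25 mM Hepes, 0.01% Triton X-100, pH 7.0 was preincubated 15 min at room temperature with compound. Then 40 uM arachidonic acid was added, 30 min. Hydroperoxide was read by Fe-XO absorbance ratio 573/405 nm.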
IL1B secr inh – inflammasome signaling inhibition, IL-1 beta readout | THP-1 LPS/ATP IL-1B secretion, AlphaLISA, 16 h; active compounds read low | activity change, % at 57.5 µM | 4.7% of 360,000 active | AID 743279; in the data active = activity change below about -50%; inconclusive = mostly about -30% to -49%
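THP-1 cells pretreated 1 hr with compounds (up to 57.5 uM final), then stimulated with LPS (250 ng/mL final) plus ATP (1.25 mM final); secreted IL-1B measured by AlphaLISA after 16 hr, decreased signal indicating inhibition.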
HT1080NT lethal – kills 2HG-producing HT-1080-NT fibrosarcoma cells. HT-1080-NT fibrosarcoma viability, CellTiter-Glo ATP luminescence, 48 h. Potency, µM (titrated, usually from 46.1 µM), for the others: at the top dose activity, negative = less viability, most hits filed as cytotoxic. 1.6% of 360,000 active. AID 686970;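 note: NT is the 2HG producing partner of a matched IDH1 knockdown line; potency is the fitted concentration of half-maximal effect; 0% = DMSO-treated cells and -100% = media-only wells without cells; nearly all actives have a fitted effect of over 55% in size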
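Viability by CellTiter-Glo luminescence after 48 h compound exposure at 37C of HT-1080-NT cells (750/well, RPMI, 5% FBS). % activity scaled between DMSO wells and medium-only wells, then curve-fitted and categorized by curve class.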
Starred values were filed as active, the others as inactive; u = inconclusive; x = no result given. Only a selection was taken, and hits are over-represented in it overall. Unless noted, calls come from the whole dose curve; as a rule, active = well fitted curve in the direction sought with a large enough effect; inconclusive = small, poorly fitted or top-dose-only effect, or another doubt; inactive = no such curve, though single readings can be large; an effect the other way counts as inactive or inconclusive. Unless noted, % is set by controls: 0 for no effect and ±100 for the full control effect.

SMILES	TDP1 cell noCPT	HT1080 IDH1KD tx	DT40 TDP1 CPT	ALOX12 inh	IL1B secr inh	HT1080NT lethal
Cn1cccc1/C=C(/C#N)C(N)=S	-19%	17%	-5%	u	6	13%
Cc1ccc(-n2ncc3c(Nc4ccccc4C)ncnc32)cc1	16µM*	x	u	-2%	x	x
O=C(O)c1c(Cl)c(Cl)c(Cl)c(Cl)c1-c1c2cc(I)c(=O)c(I)c-2oc2c(I)c(O)c(I)cc12	15µM*	x	u	0.86µM*	x	x
COC(=O)c1ccc2c(=O)[nH]c(COC(=O)c3[nH]c(C)c(C(C)=O)c3C)nc2c1	16µM*	-17%	u	-16%	32	-12%
O=C1c2ccccc2C(=O)N1/N=C/c1ccc(O)c(O)c1	-20%	-9%	-26%	22µM*	20	-7%
COc1ccc(-c2ccc(C(=O)Nc3ccc(Cl)cc3)c3occc23)c(C)c1	u	u	u	-12%	-8	u
COc1ccc(CNC(=O)c2cc3cccc4c3n2CC(C)S4)c(OC)c1 (stereo not drawn)	5.2µM*	x	9.2µM*	-13%	x	x
N#CC1=C(SCC(=O)Nc2ccccc2)NC(=O)C(C#N)C12CCCCC2 (stereo not drawn)	x	x	x	0%	x	x
CC(C)(C)C(=O)Cn1cnc(C#N)n1	x	x	x	15%	x	x
COc1ccc(CN(C)C(=O)C(Cc2ccccc2)NC(=O)c2ccccc2)cc1F (stereo not drawn)	13µM*	-25%	16µM*	u	-12	-14%
COc1ccc(-c2nc3sc(CCNC(=O)Cc4ccccc4)c(C)n3n2)cc1	21µM*	x	15µM*	u	x	x
COc1ccccc1N1CCN(C(=O)CCc2nnc3ccc(N4CCOCC4)nn23)CC1	2%	4%	-17%	11%	0	-2%
COC(=O)C1C(=O)C2=C(CC1C)NC(C)=C(C(=O)OC1CCCCC1)C2c1ccc(N(C)C)cc1 (stereo not drawn)	16µM*	-11%	u	0%	-3	-6%
COC(=O)c1ccc(C2NC(C(=O)O)CS2)cc1 (stereo not drawn)	-27%	3%	-20%	0%	11	-4%
CCN1C(=O)CC(N2CCN(c3ccc(Cl)cc3)CC2)C1=O (stereo not drawn)	-4%	11%	-4%	0%	-18	8%
CC(=O)c1ccc(N2CCN(S(=O)(=O)c3ccc(-c4cnc(C5CC5)o4)cc3)CC2)cc1	u	21µM*	3.3µM*	-28%	30	15µM*
CNC(=S)N1N=C(c2cccs2)CC1c1ccc(F)cc1 (stereo not drawn)	-17%	-29%	-19%	-17%	-51*	-17%
Cc1cn(CCNC(=O)c2cn(C3CCC(N)CC3)nn2)nn1 (stereo not drawn)	x	x	x	42%	x	x
CCOc1ccccc1NC(=O)c1ccc2c(=O)n3c(nc2c1)CCCCC3	u	10%	16µM*	17%	u	2%
O=C(Oc1ccc(Br)cc1C(=S)N1CCOCC1)c1ccc([N+](=O)[O-])cc1[N+](=O)[O-]	u	u	21µM*	u	-92*	u
COc1ccc(F)cc1[C@@H](NC(=O)C1=NNC(=O)CC1)C1CC(O)C1 (stereo partly drawn)	x	x	x	5%	x	x
Nc1nc(=S)c2[nH]cnc2[nH]1	1.8µM*	1.3µM*	2.6µM*	u	0	2.3µM*
O=C(NCCc1ccc(Cl)cc1)c1ccc2c(c1)N(Cc1ccc(Cl)cc1)C(=O)CS2	u	x	u	-13%	x	x
COc1ccc(-c2csc(C(NC(C)=O)c3ccc(F)c(F)c3)n2)cn1 (stereo not drawn)	u	-9%	23µM*	3%	-12	8%
COc1ccc(NC(=O)C2CCCN(S(=O)(=O)c3ccc(F)cc3)C2)cc1 (stereo not drawn)	15µM*	x	15µM*	-23%	x	x
SMILES	TDP1 cell noCPT	HT1080 IDH1KD tx	DT40 TDP1 CPT	ALOX12 inh	IL1B secr inh	HT1080NT lethal
Cc1ccc(CNC(=O)c2nnn(CC(=O)Nc3cc(C)ccc3C)c2N)cc1	1%	x	0%	-18%	x	x
CN1CCN(C(=O)C2CCCN(c3nc(Cl)nc4nc[nH]c34)C2)CC1 (stereo not drawn)	x	x	x	-9%	x	x
COc1cccc(/C=C2/CN(C)CC3=C2OC(N)=C(C#N)C3c2cccc(OC)c2)c1 (stereo not drawn)	16µM*	u	18µM*	u	u	u
COc1ccc(-c2noc(-c3cccn3CC(=O)Nc3cccc(F)c3)n2)cc1F	x	x	x	-11%	x	x
Cc1cccc(NC(=O)CCc2nc3sc4c(c3c(=O)[nH]2)CCCC4)c1	u	-5%	u	-28%	0	-11%
Cn1cc(CN[C@H]2C[C@H]3C(=O)NC[C@@H](CCC(=O)N4CCc5ccccc54)N3C2)c2ccccc21	x	x	x	44%	x	x
CCCCN(CCCC)c1nc(-c2ccncc2)nc2ccccc12	23µM*	14%	u	19%	0	19%
O=C(CSc1nc2ccccc2n1Cc1ccccc1Cl)NCc1ccccc1	23µM*	x	15µM*	u	x	x
CCc1ccccc1NC(=O)N1CCN(c2nnc(C)c3c(C)n(-c4ccccc4)nc23)CC1	21µM*	x	u	-25%	x	x
COc1ccc(Cl)cc1NC(=O)COC(=O)CCS(=O)(=O)c1ccc(C)c(C)c1	x	x	x	8%	x	x
COC(CNC(=O)Cc1c(C)nc2c(-c3ccccc3)c(C)nn2c1C)OC	-30%	13%	0%	-29%	-8	12%
CCc1nnc(NC(=O)c2cc(-c3ccccc3)nc3ccccc23)s1	x	x	x	9%	x	x
Cn1c(SCC(=O)Nc2ccccc2)nc2ccccc2c1=O	u	-17%	2.9µM*	16%	u	-18%
O=C(Nc1ccc(S(=O)(=O)N2CCOCC2)cc1)c1ccc(Cl)cc1Cl	21µM*	-6%	u	0%	-1	-2%
CCOc1ccccc1NC(=O)C(NCC1(N2CCCCC2)CCCCC1)c1ccccc1 (stereo not drawn)	16µM*	-6%	u	-30%	u	-11%
CN(C)c1ccc(/C=C/c2ccnc3ccc(I)cc23)cc1	4µM*	x	3.2µM*	x	x	x
Cc1cnc(CNc2ncncc2-c2ccccc2C(F)(F)F)cn1	-28%	x	u	22µM*	x	x
CN(CC(=O)Nc1ccc(F)c(Cl)c1)S(=O)(=O)c1cccc2nsnc12	18µM*	-30%	21µM*	-7%	-22	-5%
Cc1oc2c(c1C(=O)NCc1cccnc1)C(=O)c1ccccc1C2=O	1µM*	2.6µM*	0.92µM*	x	-81*	4.1µM*
